These results are taken from PubChem BioAssay AID1490 (National Center for Advancing Translational Sciences (NCATS), 2009).

Hit rate of the full screen: of about 310,000 compounds, about 11,000 (3.5%) were called active. Roughly 4% stayed inconclusive and do not appear here. This excerpt belongs to a sample that is enriched for actives. Values without a mark were called inactive. Calls follow the shape of the dose curve; as a rule, active = well fitted inhibition curve with a large enough effect; inconclusive = small, poorly fitted or top-dose-only effect, or another doubt; inactive = no such curve, though single readings can be large or run the other way.
Potency is read from the fitted curve at half-maximal effect.

This test addresses 4'-phosphopantetheinyl transferase ffp (Bacillus subtilis) (UniProt Q9F4F7). Kind of test: qHTS Assay for Inhibitors of Bacillus subtilis Sfp phosphopantetheinyl transferase (PPTase).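 Also: the enzyme is Sfp with the accession as filed and its product quenches rhodamine fluorescence.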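 As to largest response in the series, negative = inhibition: 0% = enzyme reaction without inhibitor and -100% = no enzyme wells.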 The note with it: Biochemical Sfp PPTase activity. The method in brief:
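Compounds were incubated with enzyme (final 15 nM) for 15 min at room temperature before substrate addition started the reaction. Fluorescence at 525 nm excitation, 598 nm emission was recorded immediately and after 30 minutes.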
(In qHTS, concentration-response curves come from the screen itself.)
Take `CSc1ccccc1N1CCN(CCCCCC(=O)NC2CCCc3ccccc32)CC1` (stereo not given): the largest response in the series, negative = inhibition was -7.93%. For `CCOC(=O)C1=NOC(Cn2cc(C(C)=O)c(=O)[nH]c2=O)C1` (stereo not given), the largest response in the series, negative = inhibition was 15.9%.

In the case of `Cc1ccc(S(=O)(=O)/N=C(/Nc2ccccn2)c2ccc(Cl)cc2)cc1`, the largest response in the series, negative = inhibition is -17.5%. Still for that read-out and setting: the value for `COC(=O)c1sc(=S)n(-c2ccc(Cl)cc2)c1C` was -2.12%.

As for `CC(=O)N1CSCC1C(=O)O` (stereo not given), the Potency is 20 µM (active). Take `O=C(COc1ccccc1)Nc1ccc(C(=O)N2CCCC2)cc1`: the largest response in the series, negative = inhibition is 22.7%. `CCN(CC(=O)N1CCCC1)S(=O)(=O)c1ccc(F)cc1`: the largest response in the series, negative = inhibition was 4.81%. For the compound `CCOC(=O)c1c(NC(=S)Nc2ccccc2C)sc2c1CCC2`, the largest response in the series, negative = inhibition was -14.6%. As for `Cc1cc(C)nc(NNC2=CC(=O)CC(C)(C)C2)n1`, the Potency was 22.4 µM (active). As for `Cc1cc(Cl)ccc1OCCCC(=O)Nc1cccc(-n2cnnn2)c1`, the largest response in the series, negative = inhibition was 1.31%. With `O=[N+]([O-])/C=C/c1ccc2c(ccn2Cc2ccccc2)c1`, the Potency was 25.1 µM (active). `CCc1ccc(S(=O)(=O)N/N=C\c2ccc([N+](=O)[O-])o2)cc1`: the Potency is 56.2 µM (active).

For the compound `O=c1cc(CO)oc(C(Nc2cccc([N+](=O)[O-])c2)c2ccccn2)c1O` (stereo not given), the Potency is 20 µM (active). Regarding `Cc1sc2ncn(CC(=O)NCCCC(=O)N(C)Cc3ccccc3)c(=O)c2c1C`, the largest response in the series, negative = inhibition is 13.5%. The same measure, in the same setting: the value for `CC1CCN(c2ccc([N+](=O)[O-])cc2C(N)=O)CC1` was 9.05%. Regarding `NC(=S)c1ccc(C(N)=S)o1`, the Potency was 56.2 µM (active). In the case of `CC(OC(=O)CN1C(=O)COc2ccccc21)C(=O)NCc1ccc(F)cc1` (stereo not given), the largest response in the series, negative = inhibition is 16.7%. As for `C[n+]1ccc(/C=C/c2c[nH]c3ccccc23)cc1`, the Potency is 56.2 µM (active). Turning to `Cc1cc(-c2ccc(S(=O)(=O)N3CCN(c4cccc(C(F)(F)F)c4)CC3)s2)on1`, the largest response in the series, negative = inhibition is 8.41%. For the compound `Cn1c(CC(=O)Nc2ccc(F)cc2)nnc1SCC(=O)NC1CCCCC1`, the largest response in the series, negative = inhibition is 16%. Turning to `CCOC(=O)C1Sc2[nH]c(=O)sc2C(c2ccc(Cl)cc2)C1C(=O)OCC` (stereo not given), the Potency was 22.4 µM (active). Regarding `N#Cc1ccsc1NC(=O)CN1CCN(S(=O)(=O)c2cc(Cl)ccc2Cl)CC1`, the largest response in the series, negative = inhibition was -21.5%. On to `O=C(COc1ccc(Cl)cc1)NCCS(=O)(=O)N1CCN(c2ccc(F)cc2)CC1`, for which the largest response in the series, negative = inhibition is -3.01%. As for `CC1=C(C(=O)Nc2ccccc2)C(c2cccs2)C(C#N)=C(SCC#N)N1` (stereo not given), the Potency was 39.8 µM (active).

With `COc1ccc(CCNC(=O)CCc2cn(C)c3ccccc23)c(OC)c1`, the largest response in the series, negative = inhibition was 10.4%. Turning to `CCOc1cc(/C=N/NC(=O)c2cc(-c3ccccc3)nc3ccccc23)ccc1O`, the largest response in the series, negative = inhibition was 10.1%. Same read-out and setting: the value for `CC(=O)c1ccc(NC(=O)c2cc(-c3cccs3)on2)cc1` was 1.32%; that for `Cc1onc(-c2ccccc2)c1C(=O)N1CCN(S(=O)(=O)c2ccccc2C(F)(F)F)CC1` was 21.8%; that for `O=C(NC(=S)Nc1ccccc1N1CCCCC1)c1ccc(F)cc1` was 5.51%. Turning to `CSc1sc(C(=O)NC(=O)NCc2cccnc2)c(C)c1-c1ccon1`, the largest response in the series, negative = inhibition is 9.79%. On the same count and under the same terms, the result for `Cn1nccc1/C=N\NC(=O)c1ccc(Cl)cc1` reads 9.85%. Still for that read-out and setting: the value for `O=C(COCc1cc(-c2ccc3c(c2)OCO3)on1)N1CCN(c2cccc(Cl)c2)CC1` was -5.35%. As for `CN(C(=O)COC(=O)CNC(=O)C12CC3CC(CC(C3)C1)C2)c1ccccc1`, the largest response in the series, negative = inhibition was 0.528%. Regarding `COc1cc(/C=C2/C(=O)ON=C2C)ccc1OCc1ccccc1F`, the Potency is 56.2 µM (active).

On to `O=C(N/N=C/c1ccc([N+](=O)[O-])o1)c1cccc(S(=O)(=O)N2CCOCC2)c1`, for which the largest response in the series, negative = inhibition is -9.66%. Regarding `Cc1ccc(-n2c(N)c(C(=O)N3CCOCC3)sc2=S)c(C)c1`, the Potency was 28.2 µM (active). As to `Clc1ccccc1-c1cc(NCCN2CCOCC2)ncn1`, the Potency is 79.4 µM (active). On to `COc1ccc(N2CCN(C(=O)CSc3ncnc4c3cnn4-c3ccc(OC)cc3)CC2)cc1`, for which the largest response in the series, negative = inhibition was -1.71%.

For the compound `CCOc1ccc2[nH]c(=O)c(CN(CCCO)S(=O)(=O)c3ccc(F)cc3)cc2c1`, the largest response in the series, negative = inhibition was 2.06%.

With `CCn1cc(S(=O)(=O)c2cccc(C)c2)c(=O)c2cc(F)c(N3CCN(C)CC3)cc21`, the largest response in the series, negative = inhibition is 4.71%. Still for that read-out and setting: the value for `COC(=O)C1=C(C)N(C)C(=O)NC1c1ccc([N+](=O)[O-])o1` (stereo not given) was 23.4%; that for `Cc1cccc(OP(=O)(Nc2c(C)n(C)n(-c3ccccc3)c2=O)Oc2cccc(C)c2)c1` was 2%. For the compound `C=C(C(C)=O)C(O)c1ccc([N+](=O)[O-])cc1` (stereo not given), the largest response in the series, negative = inhibition was -25.7%. In the case of `CCOC(=O)CC1(NC(=O)c2cc(COc3cncc(Cl)c3)on2)CCCCC1`, the largest response in the series, negative = inhibition was -1.1%.

On to `CCOc1ccc(N(CC(=O)NCC2CCCO2)S(=O)(=O)c2ccc(C)cc2)cc1` (stereo not given), for which the largest response in the series, negative = inhibition was 9.58%. Turning to `CC1=NOC(=O)/C1=C\c1ccccc1`, the largest response in the series, negative = inhibition is -4.08%. Consider `COc1cc(C2CC(=O)N3CN(Cc4ccccc4)CSC3=C2C#N)ccc1OCc1ccccc1` (stereo not given), for which the Potency is 3.55 µM (active). Take `O=C(NC1CCCC1)c1cc(-c2ccccc2)on1`: the largest response in the series, negative = inhibition was 11.2%. `COc1cccc(OCC(=O)NNC(=O)c2cnccn2)c1`: the largest response in the series, negative = inhibition was -17.6%. Turning to `O=C(O)c1cccc2c1C(=O)N(C1CCCC1)C2`, the largest response in the series, negative = inhibition was 17.2%. On to `O=C(O)C1CC=CC2CCN(C3CCCCC3)C(=O)C21` (stereo not given), for which the largest response in the series, negative = inhibition was 40%. Take `COc1cc(CN2CCC(C(N)=O)CC2)ccc1OCc1ccccc1`: the largest response in the series, negative = inhibition was -21.1%. On to `Cc1ccc(OCC(=O)NC(C)c2ccccc2)cc1C` (stereo not given), for which the largest response in the series, negative = inhibition was -3.78%. On the same count and under the same terms, the result for `Cc1c(C(=O)N2CCCC2)c(S(=O)(=O)NCC(C)c2ccccc2)c(C)n1C` (stereo not given) reads -2.67%. `CCCN1CCC(=O)N(C(CSc2ccc(OC)cc2)Cc2ccccc2)CC1` (stereo not given): the largest response in the series, negative = inhibition is -7.33%. `CC(=O)c1cccc(NC(=O)C2CCN(C(=O)c3ccccc3Cl)CC2)c1`: the largest response in the series, negative = inhibition is -3.58%. Regarding `CCCn1nnnc1NCc1ccc(OC)cc1`, the largest response in the series, negative = inhibition is 10.3%. With `CC(C)CCn1c(=O)c2c(nc3n2CCCN3Cc2ccccc2)n(C)c1=O`, the largest response in the series, negative = inhibition is 4.31%. Take `Cc1nonc1C1CCCN1C(=O)c1cc(COc2cccc(C(F)(F)F)c2)on1` (stereo not given): the largest response in the series, negative = inhibition was 14.2%. On the same count and under the same terms, the result for `O=C(CSc1ncccn1)NCCc1ccccc1` reads 18.5%.
